Binding signal data for 20 sequences are collected here from article PMC11006913.

Where a chain is given by its changes, count along the chain named.

Experiment in all cases: PBM; 200 nM protein, PBS
Holding throughout (settings): dsDNA, one strand shown

In assay [1] the target is HOXC9 (Homo sapiens, UniProt P31274 178-260, K195R).
The target of assay [2] is HOXC9 (Homo sapiens, UniProt P31274 178-260).
For assay [3], the target named is ALX3 (Homo sapiens, UniProt O95076 139-225, N203Q).
The target of assay [4] is HOXD13 (Homo sapiens, UniProt P35453 263-343, T313R).
Chain of HOXD13 (Homo sapiens, UniProt P35453 263-343, T313R) (P35453 263-343 T313R): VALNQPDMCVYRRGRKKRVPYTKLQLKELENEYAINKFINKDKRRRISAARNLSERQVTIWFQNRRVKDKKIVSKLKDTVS
Assay [5] has as its target HOXC9 (Homo sapiens, UniProt P31274 178-260, R193K).
In assay [6] the target is HOXD13 (Homo sapiens, UniProt P35453 263-343).
Chain of HOXD13 (Homo sapiens, UniProt P35453 263-343) (P35453 263-343): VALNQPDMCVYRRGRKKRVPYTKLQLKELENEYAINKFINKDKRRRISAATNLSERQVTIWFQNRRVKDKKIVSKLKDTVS
The target in assay [7] is ALX3 (Homo sapiens, UniProt O95076 139-225).
Chain of ALX3 (Homo sapiens, UniProt O95076 139-225) (O95076 139-225): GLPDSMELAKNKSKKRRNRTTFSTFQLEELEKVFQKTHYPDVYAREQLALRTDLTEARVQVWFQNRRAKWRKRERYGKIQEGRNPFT
Assay [8] concerns the target PROP1 (Homo sapiens, UniProt O75360 56-141).
Assay [9] deals with PROP1 (Homo sapiens, UniProt O75360 56-141, R99H).
Chain of PROP1 (Homo sapiens, UniProt O75360 56-141, R99H) (O75360 56-141 R99H): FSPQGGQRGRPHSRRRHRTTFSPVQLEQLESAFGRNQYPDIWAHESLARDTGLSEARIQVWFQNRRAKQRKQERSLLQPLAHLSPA
The target of assay [10] is ALX3 (Homo sapiens, UniProt O95076 139-225, L168Q).
Chain of ALX3 (Homo sapiens, UniProt O95076 139-225, L168Q) (O95076 139-225 L168Q): as the sequence (O95076 139-225) above, with L30Q counted along it
Assay [11] deals with HOXD13 (Homo sapiens, UniProt P35453 263-343, T313A).
Chain of HOXD13 (Homo sapiens, UniProt P35453 263-343, T313A) (P35453 263-343 T313A): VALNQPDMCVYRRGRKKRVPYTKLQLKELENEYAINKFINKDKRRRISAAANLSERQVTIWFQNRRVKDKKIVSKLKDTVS
Assay [12] addresses HOXC9 (Homo sapiens, UniProt P31274 178-260, R222W).
The target in assay [13] is ALX3 (Homo sapiens, UniProt O95076 139-225, L168V).
Chain of ALX3 (Homo sapiens, UniProt O95076 139-225, L168V) (O95076 139-225 L168V): as the sequence (O95076 139-225) above, with L30V counted along it
Assay [14] addresses PROP1 (Homo sapiens, UniProt O75360 56-141, F88S).
Assay [15] deals with ALX3 (Homo sapiens, UniProt O95076 139-225, N203S).
Chain of ALX3 (Homo sapiens, UniProt O95076 139-225, N203S) (O95076 139-225 N203S): as the sequence (O95076 139-225) above, with N65S counted along it
For assay [16], the target named is MSX2 (Homo sapiens, UniProt P35548 130-214, R199I).
Chain of MSX2 (Homo sapiens, UniProt P35548 130-214, R199I) (P35548 130-214 R199I): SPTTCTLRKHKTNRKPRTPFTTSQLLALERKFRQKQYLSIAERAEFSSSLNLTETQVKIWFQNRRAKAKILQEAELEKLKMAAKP
Assay [17] has as its target MSX2 (Homo sapiens, UniProt P35548 130-214).
The target of assay [18] is MSX2 (Homo sapiens, UniProt P35548 130-214, F161Y).
Chain of MSX2 (Homo sapiens, UniProt P35548 130-214, F161Y) (P35548 130-214 F161Y): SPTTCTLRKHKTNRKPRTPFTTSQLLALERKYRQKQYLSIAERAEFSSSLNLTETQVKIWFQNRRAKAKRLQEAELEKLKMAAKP
Assay [19] addresses HOXA2 (Homo sapiens, UniProt O43364 129-215, R185T).
For assay [20], the target named is HOXA2 (Homo sapiens, UniProt O43364 129-215, R185K).
Chain of HOXA2 (Homo sapiens, UniProt O43364 129-215, R185K) (O43364 129-215 R185K): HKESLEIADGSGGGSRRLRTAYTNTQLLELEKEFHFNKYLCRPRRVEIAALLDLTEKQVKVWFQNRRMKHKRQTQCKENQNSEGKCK
The target of assay [21] is HOXA2 (Homo sapiens, UniProt O43364 129-215, Y150S).
Chain of HOXA2 (Homo sapiens, UniProt O43364 129-215, Y150S) (O43364 129-215 Y150S): as the sequence (O43364 129-215 R185K) above, with Y22S, K57R counted along it
Assay [22] concerns the target HOXA2 (Homo sapiens, UniProt O43364 129-215).
The target of assay [23] is ALX1 (Homo sapiens, UniProt Q15699 118-204, L144V).
Chain of ALX1 (Homo sapiens, UniProt Q15699 118-204, L144V) (Q15699 118-204 L144V): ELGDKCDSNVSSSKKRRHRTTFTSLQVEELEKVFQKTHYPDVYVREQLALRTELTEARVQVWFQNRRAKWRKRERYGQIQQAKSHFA
In assay [24] the target is ALX1 (Homo sapiens, UniProt Q15699 118-204, L144R).
Chain of ALX1 (Homo sapiens, UniProt Q15699 118-204, L144R) (Q15699 118-204 L144R): as the sequence (Q15699 118-204 L144V) above, with V27R counted along it
Assay [25] addresses ALX1 (Homo sapiens, UniProt Q15699 118-204).
In assay [26] the target is T1, VENTX (Homo sapiens, UniProt O95231 78-163).
T1 sequence: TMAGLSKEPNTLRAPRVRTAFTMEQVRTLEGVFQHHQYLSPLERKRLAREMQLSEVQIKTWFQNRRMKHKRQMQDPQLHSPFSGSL

Assay [27] has as its target ALX4 (Homo sapiens, UniProt Q9H161 200-286).
The target in assay [28] is T2, SIX6 (Homo sapiens, UniProt O95475 114-200, L143V).
T2 sequence: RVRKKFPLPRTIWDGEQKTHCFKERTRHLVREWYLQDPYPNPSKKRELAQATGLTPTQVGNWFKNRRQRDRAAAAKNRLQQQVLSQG

For assay [29], the target named is NKX3-2 (Homo sapiens, UniProt P78367 192-278, P234S).
Chain of NKX3-2 (Homo sapiens, UniProt P78367 192-278, P234S) (P78367 192-278 P234S): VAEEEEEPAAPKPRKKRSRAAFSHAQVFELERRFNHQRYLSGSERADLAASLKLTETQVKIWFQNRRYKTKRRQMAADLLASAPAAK
Assay [30] concerns the target NKX3-2 (Homo sapiens, UniProt P78367 192-278).
The target of assay [31] is T3, VENTX (Homo sapiens, UniProt O95231 78-163, Y115F).
T3 sequence: T1 sequence with Y38F

Chain of HOXC9 (Homo sapiens, UniProt P31274 178-260, R193K) (P31274 178-260 R193K): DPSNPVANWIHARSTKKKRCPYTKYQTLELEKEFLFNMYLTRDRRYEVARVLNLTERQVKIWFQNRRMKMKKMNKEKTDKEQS
Chain of HOXC9 (Homo sapiens, UniProt P31274 178-260, R222W) (P31274 178-260 R222W): as the sequence (P31274 178-260 R193K) above, with K16R, R45W counted along it
Chain of HOXC9 (Homo sapiens, UniProt P31274 178-260, K195R) (P31274 178-260 K195R): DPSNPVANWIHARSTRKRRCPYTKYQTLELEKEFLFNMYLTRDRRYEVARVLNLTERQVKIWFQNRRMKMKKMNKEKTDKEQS
Chain of HOXC9 (Homo sapiens, UniProt P31274 178-260) (P31274 178-260): as the sequence (P31274 178-260 R193K) above, with K16R counted along it
Chain of HOXA2 (Homo sapiens, UniProt O43364 129-215) (O43364 129-215): as the sequence (O43364 129-215 R185K) above, with K57R counted along it
Chain of HOXA2 (Homo sapiens, UniProt O43364 129-215, R185T) (O43364 129-215 R185T): as the sequence (O43364 129-215 R185K) above, with K57T counted along it
Chain of ALX4 (Q9H161 200-286): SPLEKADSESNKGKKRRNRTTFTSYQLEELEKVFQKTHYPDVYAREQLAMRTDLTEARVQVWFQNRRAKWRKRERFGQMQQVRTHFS
Chain of MSX2 (Homo sapiens, UniProt P35548 130-214) (P35548 130-214): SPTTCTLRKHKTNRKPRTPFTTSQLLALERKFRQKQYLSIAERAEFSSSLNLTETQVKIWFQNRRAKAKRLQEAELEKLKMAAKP
Chain of NKX3-2 (Homo sapiens, UniProt P78367 192-278) (P78367 192-278): as the sequence (P78367 192-278 P234S) above, with S43P counted along it
Chain of ALX3 (Homo sapiens, UniProt O95076 139-225, N203Q) (O95076 139-225 N203Q): as the sequence (O95076 139-225) above, with N65Q counted along it
Chain of PROP1 (Homo sapiens, UniProt O75360 56-141) (O75360 56-141): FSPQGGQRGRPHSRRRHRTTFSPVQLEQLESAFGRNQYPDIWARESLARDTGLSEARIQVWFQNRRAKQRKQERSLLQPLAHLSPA
Chain of PROP1 (Homo sapiens, UniProt O75360 56-141, F88S) (O75360 56-141 F88S): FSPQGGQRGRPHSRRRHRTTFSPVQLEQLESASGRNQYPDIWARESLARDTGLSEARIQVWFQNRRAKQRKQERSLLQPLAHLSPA
Chain of ALX1 (Homo sapiens, UniProt Q15699 118-204) (Q15699 118-204): as the sequence (Q15699 118-204 L144V) above, with V27L counted along it

On to CCCCCCTC, for which the binding signal in assay [1] was 9.44 upbm affinity estimate (log intensity, higher = more binding, comparable within an allelic series); in assay [2], 9.34 upbm affinity estimate (log intensity, higher = more binding, comparable within an allelic series); in assay [3] it was 7.49 upbm affinity estimate (log intensity, higher = more binding, comparable within an allelic series); in assay [4], 8.92 upbm affinity estimate (log intensity, higher = more binding, comparable within an allelic series); in [5], 9.54 upbm affinity estimate (log intensity, higher = more binding, comparable within an allelic series); in [6] it was 9.09 upbm affinity estimate (log intensity, higher = more binding, comparable within an allelic series). The binding signal in assay [7] is 7.67 upbm affinity estimate (log intensity, higher = more binding, comparable within an allelic series); in [8], 6.57 upbm affinity estimate (log intensity, higher = more binding, comparable within an allelic series); in assay [9], 6.41 upbm affinity estimate (log intensity, higher = more binding, comparable within an allelic series); in assay [10], 7.57 upbm affinity estimate (log intensity, higher = more binding, comparable within an allelic series); in assay [11], 9.19 upbm affinity estimate (log intensity, higher = more binding, comparable within an allelic series); in assay [12] it was 9.27 upbm affinity estimate (log intensity, higher = more binding, comparable within an allelic series). The binding signal in assay [13] is 7.44 upbm affinity estimate (log intensity, higher = more binding, comparable within an allelic series); in [14] it was 5.9 upbm affinity estimate (log intensity, higher = more binding, comparable within an allelic series); in assay [15], 7.51 upbm affinity estimate (log intensity, higher = more binding, comparable within an allelic series).
Take AGTAATAA: the binding signal was 12.3 upbm affinity estimate (log intensity, higher = more binding, comparable within an allelic series) in assay [1]; 12.3 upbm affinity estimate (log intensity, higher = more binding, comparable within an allelic series) in assay [2]; 11.4 upbm affinity estimate (log intensity, higher = more binding, comparable within an allelic series) in assay [16]; 12.3 upbm affinity estimate (log intensity, higher = more binding, comparable within an allelic series) in assay [5]; 12.5 upbm affinity estimate (log intensity, higher = more binding, comparable within an allelic series) in assay [17]; 10.9 upbm affinity estimate (log intensity, higher = more binding, comparable within an allelic series) in assay [12]. Further, the binding signal in [18] is 12.3 upbm affinity estimate (log intensity, higher = more binding, comparable within an allelic series).
In the case of CCCTGCGG, the binding signal is 9.55 upbm affinity estimate (log intensity, higher = more binding, comparable within an allelic series) in [1]; 7.02 upbm affinity estimate (log intensity, higher = more binding, comparable within an allelic series) in assay [19]; 9.73 upbm affinity estimate (log intensity, higher = more binding, comparable within an allelic series) in assay [2]; 9.39 upbm affinity estimate (log intensity, higher = more binding, comparable within an allelic series) in assay [4]; 9.6 upbm affinity estimate (log intensity, higher = more binding, comparable within an allelic series) in [5]; 10.3 upbm affinity estimate (log intensity, higher = more binding, comparable within an allelic series) in assay [20]. The binding signal in assay [6] is 9.44 upbm affinity estimate (log intensity, higher = more binding, comparable within an allelic series); in assay [11], 9.6 upbm affinity estimate (log intensity, higher = more binding, comparable within an allelic series); in assay [12], 9.56 upbm affinity estimate (log intensity, higher = more binding, comparable within an allelic series); in [21] it was 10.5 upbm affinity estimate (log intensity, higher = more binding, comparable within an allelic series); in [22] it was 7 upbm affinity estimate (log intensity, higher = more binding, comparable within an allelic series).
Take CGCGGGAG: the binding signal in assay [1] was 9.47 upbm affinity estimate (log intensity, higher = more binding, comparable within an allelic series); in assay [2] it was 9.59 upbm affinity estimate (log intensity, higher = more binding, comparable within an allelic series); in assay [16] it was 9.38 upbm affinity estimate (log intensity, higher = more binding, comparable within an allelic series); in assay [5], 9.43 upbm affinity estimate (log intensity, higher = more binding, comparable within an allelic series); in assay [17], 9.23 upbm affinity estimate (log intensity, higher = more binding, comparable within an allelic series); in assay [12], 9.64 upbm affinity estimate (log intensity, higher = more binding, comparable within an allelic series). In addition, the binding signal in assay [18] was 9.25 upbm affinity estimate (log intensity, higher = more binding, comparable within an allelic series).
With CCCAGGTC, the binding signal in [1] was 9.66 upbm affinity estimate (log intensity, higher = more binding, comparable within an allelic series); in assay [2], 9.74 upbm affinity estimate (log intensity, higher = more binding, comparable within an allelic series); in assay [23] it was 6.5 upbm affinity estimate (log intensity, higher = more binding, comparable within an allelic series); in [5], 9.58 upbm affinity estimate (log intensity, higher = more binding, comparable within an allelic series); in assay [24], 6.45 upbm affinity estimate (log intensity, higher = more binding, comparable within an allelic series); in assay [12], 9.65 upbm affinity estimate (log intensity, higher = more binding, comparable within an allelic series). The binding signal in assay [25] is 6.46 upbm affinity estimate (log intensity, higher = more binding, comparable within an allelic series).
In the case of CTGCCTCC, the binding signal in [1] was 9.62 upbm affinity estimate (log intensity, higher = more binding, comparable within an allelic series); in assay [2] it was 9.69 upbm affinity estimate (log intensity, higher = more binding, comparable within an allelic series); in [4], 9.53 upbm affinity estimate (log intensity, higher = more binding, comparable within an allelic series); in assay [5], 9.67 upbm affinity estimate (log intensity, higher = more binding, comparable within an allelic series); in assay [6], 9.62 upbm affinity estimate (log intensity, higher = more binding, comparable within an allelic series); in assay [11], 9.56 upbm affinity estimate (log intensity, higher = more binding, comparable within an allelic series). Further, the binding signal in assay [12] is 9.6 upbm affinity estimate (log intensity, higher = more binding, comparable within an allelic series).
As to TTATACAA, the binding signal in assay [7] is 9.71 upbm affinity estimate (log intensity, higher = more binding, comparable within an allelic series).
In the case of CGACTTAA, the binding signal is 10.1 upbm affinity estimate (log intensity, higher = more binding, comparable within an allelic series) in assay [26] and 10.3 upbm affinity estimate (log intensity, higher = more binding, comparable within an allelic series) in assay [27].
Regarding ACCGATCT, the binding signal in [26] is 9.79 upbm affinity estimate (log intensity, higher = more binding, comparable within an allelic series).
Same read-out and setting: as for AATGGGGA, the figure is 10.3 upbm affinity estimate (log intensity, higher = more binding, comparable within an allelic series); as for ACCGCTTA, 10.8 upbm affinity estimate (log intensity, higher = more binding, comparable within an allelic series).
For the sequence AAAATGCT, the binding signal in assay [26] is 9.84 upbm affinity estimate (log intensity, higher = more binding, comparable within an allelic series).
Consider GGATATAA, for which the binding signal in assay [28] is 10.5 upbm affinity estimate (log intensity, higher = more binding, comparable within an allelic series).
With GGTGATAA, the binding signal in assay [26] was 10.3 upbm affinity estimate (log intensity, higher = more binding, comparable within an allelic series).
For CCGGTACC, the binding signal in assay [1] is 9.7 upbm affinity estimate (log intensity, higher = more binding, comparable within an allelic series); in [2], 9.7 upbm affinity estimate (log intensity, higher = more binding, comparable within an allelic series); in assay [5] it was 9.72 upbm affinity estimate (log intensity, higher = more binding, comparable within an allelic series); in assay [12], 9.71 upbm affinity estimate (log intensity, higher = more binding, comparable within an allelic series); in assay [29], 10.5 upbm affinity estimate (log intensity, higher = more binding, comparable within an allelic series); in assay [30], 10.6 upbm affinity estimate (log intensity, higher = more binding, comparable within an allelic series).
On to AGCCCGGC, for which the binding signal in assay [1] is 9.63 upbm affinity estimate (log intensity, higher = more binding, comparable within an allelic series); in assay [2], 9.75 upbm affinity estimate (log intensity, higher = more binding, comparable within an allelic series); in assay [5] it was 9.64 upbm affinity estimate (log intensity, higher = more binding, comparable within an allelic series); in assay [12], 9.67 upbm affinity estimate (log intensity, higher = more binding, comparable within an allelic series).
For the sequence GATGATCA, the binding signal in assay [26] is 9.89 upbm affinity estimate (log intensity, higher = more binding, comparable within an allelic series); in assay [31] it was 9.51 upbm affinity estimate (log intensity, higher = more binding, comparable within an allelic series).
Consider CTAACGCA, for which the binding signal was 9.98 upbm affinity estimate (log intensity, higher = more binding, comparable within an allelic series) in assay [26] and 9.64 upbm affinity estimate (log intensity, higher = more binding, comparable within an allelic series) in [27].
Take TTATGCAA: the binding signal in assay [26] is 9.95 upbm affinity estimate (log intensity, higher = more binding, comparable within an allelic series).
In the case of AACCAAAT, the binding signal in assay [26] is 10 upbm affinity estimate (log intensity, higher = more binding, comparable within an allelic series); in assay [19] it was 9.12 upbm affinity estimate (log intensity, higher = more binding, comparable within an allelic series); in assay [22], 9.13 upbm affinity estimate (log intensity, higher = more binding, comparable within an allelic series).
